{"source": "paper PMC12864922", "about": "“TDP-43 directly inhibits mRNA accumulation in neurites through modulation of mRNA stability”", "binders": {"B1": {"name": "ENSMUSG00000061578.598|Ksr2 (ssRNA)", "RNA": "GGGAGUUCUACAGUCCGACGAUCGCUUCGAUAUCCGCAUGCUAUAAAAUAUGAUUCAGGCAAAUUCAAUGCAACUCAAAAUUUCCACCAAUCCCAUAUUGUCCCUAGCAAUGACAAAAUUAUUUGCAAGACAGACCCUGUGACCUGUAGAGGCAAAAUAUAUGGUGGCUUGCCUGGCUGGCCUGUGAUAUAGUGGACUGUCUUAGUGAUCGGACUUCAGGGAGCAACCUAUAGGAAAUGCAAAGGCUUAGAGGGGACGGACAGCUCCCUGACCCUGGAUGGCCAGGAAUGGUGCUAGCUAGGGCUCUUGCGGUCGCACUAGUGUGGAAUUCUCGGGUGUCAAGG"}, "B2": {"name": "ENSMUSG00000031028.646|Tub (ssRNA)", "RNA": "GGGAGUUCUACAGUCCGACGAUCGCUUCGAUAUCCGCAUGCUACCCCACUGAGGUCCAGGUAGAGCAGAUGAGGCUGAAAUGUAGAGUGUUCUAUAGAGCAUCUCAGUAGCAUAGAAGGAGAAGCCCAGCUCCAACCUCCUGGACCCCAUACUGGUGACCAGCUUGGUGAGGACAGGCAAAAUUUCUCUAGCUGAGAGCACACUUAGCCAGUUUUCACGCCUAGAACAUAUAUGUCGAUUUGCACAUGAUUGUCUUUUCCUAUUUUGGAGUGGUCAGACAUUUUAUUUUUGUUCAAAAUUAUCCUCUUGCGGUCGCACUAGUGUGGAAUUCUCGGGUGUCAAGG"}, "B3": {"name": "ENSMUSG00000031028.671|Tub (ssRNA)", "RNA": "GGGAGUUCUACAGUCCGACGAUCGCUUCGAUAUCCGCAUGCUAGAGAGCACACUUAGCCAGUUUUCACGCCUAGAACAUAUAUGUCGAUUUGCACAUGAUUGUCUUUUCCUAUUUUGGAGUGGUCAGACAUUUUAUUUUUGUUCAAAAUUAUCUGGAGUUUUAGACAAACUUGCAAAACUGUGCUUUUAUUAAGUGACUUUUUGAAUAAACUUUUUGGUAUUCUGAAGCAAAUGUAUUUAUUUAUUGGUAUGUGCAAUGACAAACUUGGUAUUUUCCCAUAAUGACAUUAUGUAUGUUGUAGACUCUUGCGGUCGCACUAGUGUGGAAUUCUCGGGUGUCAAGG"}, "B4": {"name": "ENSMUSG00000029636.275|Wasf3|21:26 (ssRNA)", "RNA": "GGGAGUUCUACAGUCCGACGAUCGCUUCGAUAUCCGCAUGCUAUCCCUACGCCCUGCUUUGGCCACACACUGAGUGCUCUGUGCUGCGCCAUGGCCAUCCUGGAGCCUGCGCACACGUGGCCGCUGCUGUGACUCGCUGUCCUUGGUAAUUGGUGAGAGGCUUUUUCUUUCUUUCUCAGUUCUGCUUUUCCACACUGAGACCCACCAUGUUGACAUCAUCCUCGCGACGUUGACAUUUGAGCCUUUUGUUCUGUCUCCCAUGUGCCCUGUAGAACCCAGCACUCAUGUUUGGCAAAACUUUUUCUCUUGCGGUCGCACUAGUGUGGAAUUCUCGGGUGUCAAGG"}, "B5": {"name": "ENSMUSG00000061578.898|Ksr2 (ssRNA)", "RNA": "GGGAGUUCUACAGUCCGACGAUCGCUUCGAUAUCCGCAUGCUAGACACUACCCAAACCCUAGCACUCUCCCAGUGACUCUCCUAUGAGUACAUAUGCCAUCCUGCUUCCUUUGUGGCAAAACCCUGGGUCACCCAGAGACAGAUUUCCCAGAAUCCCUGGGCCACUUCUCAAUUCUACCCAUGACAGACAUGUCCCAUCCAUGAGCCCAGAUAGUCAAAGACUUCAGCACAAGGGUGUUUAGAGUAGGCAGUGUGGAAGUAUCAAUAAGGUUAUUGAGAUGAGGAUUUAGAAAGAUCCAUGUACUCUUGCGGUCGCACUAGUGUGGAAUUCUCGGGUGUCAAGG"}, "B6": {"name": "ENSMUSG00000042529.46|Kcnj12|142:149 (ssRNA)", "RNA": "GGGAGUUCUACAGUCCGACGAUCGCUUCGAUAUCCGCAUGCUAGGCCAAAAUGACUGGCUCACGGCCUCGGAGGCUGAUGUAUACCCAUGGGCAAGGAGGUGACUUCUUGGGGUAGGGUUGCUCAGGAGUUAGGGACUCUGCUGGAGGCCUUAGGUGCAGGUCCCAGCCCCGGUGGGAGGAGGCACACAUACUACACUUCAUUGGUUUUUAACUUGGGCAAGACUGUUUACAAACAAAAACAAACAAACAAACAAUCAAAAAAAAAACCCACCCCACAAAACACAAGAAAACAUUAACAGGUGCUCUUGCGGUCGCACUAGUGUGGAAUUCUCGGGUGUCAAGG"}, "B7": {"name": "ENSMUSG00000031028.261|Tub (ssRNA)", "RNA": "GGGAGUUCUACAGUCCGACGAUCGCUUCGAUAUCCGCAUGCUACCAGAGGGAAGCAAAGAGCAUUUAGACAUUGCUUUUUGCUUUGAAAUAGAUAUGUUUGGAAACGCUAAGUAGAAGUUUAAAAAGUAGAGUCAUGUAGAGUCAUGCUUUGAAUAUGUGGGUCAUGCUUUAGAUAUGAAGAGGCUAUGCAGGUAAGGAGGCUGGAUUGAUGUAAAUGGAAGUAGUACUUUAAGAAAGCUCUAGAUUUCCCAGGUUGGACACUCGACGAAAGGCACACCUGCUGCAGCAGGUUCUGACACACCCUCUUGCGGUCGCACUAGUGUGGAAUUCUCGGGUGUCAAGG"}, "B8": {"name": "ENSMUSG00000043670.150|Diras1|4:8;157:162;227:231 (ssRNA)", "RNA": "GGGAGUUCUACAGUCCGACGAUCGCUUCGAUAUCCGCAUGCUAGGACACACGAGUGGCUGCCUGGACACUGCCCACCUGGACACCAGCCUUCUGCUGAGAUAGAGACCUUGGCACAGUGGCACCUCGACAGCCACCCCGACUGGGGGUUUGGGGUGCUGAGGGUGGGGUGCCCAGCUGAGAGUCUAUCAGCAAAGUCCCACACACCGGUGAUAGGACUAGUGGCUGCUGCCCUAGGGCUCUGACAGAAUCUGAGCCUCUUUGCUGGUCAACACAACUCUGGAGACUGUCCCCCAUGUCUGCCCCUCUUGCGGUCGCACUAGUGUGGAAUUCUCGGGUGUCAAGG"}, "B9": {"name": "ENSMUSG00000034801.46|Sos2 (ssRNA)", "RNA": "GGGAGUUCUACAGUCCGACGAUCGCUUCGAUAUCCGCAUGCUACCACCCGCCACUGUAUAGACUGCCUCUGCUGGAAAAUGCAGAAACUCCUCAAUGACCUUGGCCAUAUGUAGUCAUUGACACUGGAAUAGUAUUUGUAAAGGUUUUUAAUUUAUUCAAAAAGACAUAGUAUUUUAGUACUUUUUACAGAAAUGCUACUGAUUAAAUAAGCUCUUAAGAAUUAGUAAACUUGUUGGAUGGCAGUGGCCCACAGCUGUAAUCCCAGCACCCUGGUUGCAGGGGCAGGUGGGCUUCAGGGUUUGCUCUUGCGGUCGCACUAGUGUGGAAUUCUCGGGUGUCAAGG"}}, "note": "The full ranking holds about 9,900 sequences; the median of “r (bound/input frequency ratio)” is about 0.7, and the highest 2% start at about 6.5. The entries come from a sample that favours the highest values as a whole."}
{"target": "TDP-43 (Homo sapiens, UniProt Q13148 1-414)", "sequence (Q13148 whole entry)": "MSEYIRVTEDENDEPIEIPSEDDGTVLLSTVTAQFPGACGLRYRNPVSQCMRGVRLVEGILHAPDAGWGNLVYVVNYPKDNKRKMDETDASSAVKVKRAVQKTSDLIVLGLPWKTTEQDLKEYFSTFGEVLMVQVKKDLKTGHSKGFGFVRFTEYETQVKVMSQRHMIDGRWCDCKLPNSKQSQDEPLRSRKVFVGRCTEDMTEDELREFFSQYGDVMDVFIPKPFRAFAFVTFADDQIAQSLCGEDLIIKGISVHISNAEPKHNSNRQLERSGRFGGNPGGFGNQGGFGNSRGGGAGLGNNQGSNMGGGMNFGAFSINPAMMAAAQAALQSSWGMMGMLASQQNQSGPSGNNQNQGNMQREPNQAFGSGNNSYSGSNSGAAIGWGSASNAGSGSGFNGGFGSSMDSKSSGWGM", "assay": "RNA Bind-n-Seq with designed 260-mer pool; 25 mM Tris-HCl, 150 mM KCl, 3 mM MgCl2, BSA (printed 500 mg/mL), 20 units/mL SUPERase IN; pH not stated; 500 nM RNA pool, 1 h, 4 C; TDP-43 5, 50, 500 nM; high values mean tight binding", "settings": "protein: recombinant; tags: SBP (GST cleaved off with PreScission; pGEX-GST-SBP)", "outline": "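Duplicate measurements used two independent batches of recombinant SBP-tagged TDP-43, which was captured on streptavidin beads at 5, 50 or 500 nM. The beads were incubated with 500 nM of an in vitro-transcribed 260-nt 3′ UTR oligo pool for 1 h at 4 °C in 25 mM Tris-HCl, 150 mM KCl, 3 mM MgCl2, BSA and SUPERase IN. After washing, biotin elution, reverse transcription, PCR amplification and sequencing, binding was expressed as R: each oligo's normalized read abundance in the bound sample over its abundance in input.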"}
{"binder": "B1", "binding signal": "0.515 R (bound/input frequency ratio)"}
{"binder": "B2", "binding signal": "0.442 R (bound/input frequency ratio)"}
{"binder": "B3", "binding signal": "0.247 R (bound/input frequency ratio)"}
{"binder": "B4", "binding signal": "1.01 R (bound/input frequency ratio)"}
{"binder": "B5", "binding signal": "0.362 R (bound/input frequency ratio)"}
{"binder": "B6", "binding signal": "0.514 R (bound/input frequency ratio)"}
{"binder": "B7", "binding signal": "2.37 R (bound/input frequency ratio)"}
{"binder": "B8", "binding signal": "1 R (bound/input frequency ratio)"}
{"binder": "B9", "binding signal": "0.116 R (bound/input frequency ratio)"}
